Data as given in PubChem BioAssay (NCATS).
Where “and” joins values, the source holds several entries; their conditions need not be identical. Equal entries are not always repeated. Records with an inconclusive call do not appear. Calls of active or inactive are those of the source. Unless noted, calls come from the whole dose curve; as a rule, active = well fitted curve in the direction sought with a large enough effect; inconclusive = small, poorly fitted or top-dose-only effect, or another doubt; inactive = no such curve, though single readings can be large; an effect the other way counts as inactive or inconclusive.

Key:
[1] = test system: Hek293T; experiment: Primary qHTS to identify gynecologic anti-cancer compounds using libraries of approved drugs and bioactive compounds (AID 1345084); settings: Gynecologic cancer cell panel viability, ATPlite luminescence, 48 h, control line for the selectivity index; series mostly up to 57.5 µM; note: % is set by controls: 0 for no effect and ±100 for the full control effect; nearly all actives have a fitted effect of over 55% in size
Method in brief: (§1)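 Luminescence from the ATPlite ATP-monitoring reagent indicates viable cell number; lower signal means cytotoxicity. Cells received compound 16 h after seeding and were exposed for 48 h across five concentrations.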

[2] = test system: JEG-3; experiment: as above; settings: Gynecologic cancer cell panel viability, ATPlite luminescence, 48 h; series mostly up to 57.5 µM
Method in brief: as §1

[3] = test system: OV90; experiment: as above; settings: Gynecologic cancer cell panel viability, ATPlite luminescence, 48 h; series mostly up to 57.5 µM
Method in brief: as §1

[4] = test system: PA-1; experiment: as above; settings: Gynecologic cancer cell panel viability, ATPlite luminescence, 48 h; series mostly up to 57.5 µM
Method in brief: as §1

[5] = test system: SKOV3; experiment: as above; settings: Gynecologic cancer cell panel viability, ATPlite luminescence, 48 h; series mostly up to 57.5 µM
Method in brief: as §1

[6] = test system: Tov-21-G; experiment: as above; settings: Gynecologic cancer cell panel viability, ATPlite luminescence, 48 h; series mostly up to 57.5 µM
Method in brief: as §1

[7] = test system: Tov112D; experiment: as above; settings: Gynecologic cancer cell panel viability, ATPlite luminescence, 48 h; series mostly up to 57.5 µM
Method in brief: as §1

[8] = Drug repurposing screens with cells derived from glioblastoma tumor samples (AID 1345199); settings: GBM patient neurospheres viability, ATP luminescence, 48 h; note: nearly all actives have a fitted effect of over 40% in size; note: potency is the fitted concentration of half-maximal effect; for activity, negative = cell killing: % is set by controls: 0 for no effect and ±100 for the full control effect
Method in brief: (§2)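 Primary testing used CD133+ neurospheres from four GBM patients, seven concentrations, 48 h exposure and ATP-based viability; confirmation added three slower-growing patient lines.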

[9] = test system: astro; experiment: as above; settings: viability, ATP luminescence, 48 h; series mostly up to 45.9 µM
Method in brief: as §2

[10] = target: Nuclear receptor subfamily 1 group I member 2 (Rattus norvegicus) (UniProt Q9R1A7); experiment: qHTS assay for small molecule activators of the rat pregnane X receptor (rPXR) signaling pathway (AID 651751; call rule not given here; note: 0% is about no effect); settings: rPXR reporter cells, luciferase (One-Glo), 24 h
[11] = qHTS assay for small molecule activators of the human pregnane X receptor (PXR) signaling pathway (AID 720659; call rule not given here; note: 0% is about no effect)
[12] = at 20 µM (top of the series), tumour line C
[13] = at 21.2 µM (top of the series), tumour line B
[14] = at 21.2 µM (top of the series), tumour line D
[15] = at 45.9 µM (top of the series), tumour line B
[16] = at 45.9 µM (top of the series), tumour line D
[17] = at 46.1 µM (top of the series), tumour line C
[18] = at 46 µM (top of the series), tumour line A

Nuclear receptor subfamily 1 group I member 2 (Rattus norvegicus), sequence (Q9R1A7 whole entry, looked up): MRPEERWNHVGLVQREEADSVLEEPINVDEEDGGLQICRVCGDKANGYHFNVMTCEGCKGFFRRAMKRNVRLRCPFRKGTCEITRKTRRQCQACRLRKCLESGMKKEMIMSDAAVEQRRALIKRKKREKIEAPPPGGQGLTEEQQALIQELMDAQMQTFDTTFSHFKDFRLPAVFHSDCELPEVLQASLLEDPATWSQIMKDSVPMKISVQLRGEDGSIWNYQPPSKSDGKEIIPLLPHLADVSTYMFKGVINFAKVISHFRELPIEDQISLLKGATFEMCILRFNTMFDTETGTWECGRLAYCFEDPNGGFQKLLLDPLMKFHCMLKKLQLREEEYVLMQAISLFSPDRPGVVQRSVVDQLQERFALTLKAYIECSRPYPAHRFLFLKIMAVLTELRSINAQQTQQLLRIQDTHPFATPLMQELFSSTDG

CN1CCOC(c2ccccc2)c2ccccc2C1 (stereo not drawn)
inactive: Potency [1] | Potency [2] | Potency [3] | Potency [4] | Potency [5] | Potency [6] | Potency [7] | activity, negative = cell killing [8, 12] 10.6% | activity, negative = cell killing [8, 13] -10.4% | activity, negative = cell killing [8, 14] -4.89% | Potency [9]

CCN(CC)C(=O)Nc1ccc(OCC(O)CNC(C)(C)C)c(C(C)=O)c1 (stereo not drawn)
inactive: Potency [1] | Potency [2] | Potency [3] | Potency [4] | Potency [5] | Potency [6] | Potency [7] | activity, negative = cell killing [8, 15] -20.9% | activity, negative = cell killing [8, 16] 0.286% | activity, negative = cell killing [8, 17] -24.6% | Potency [9]

CCN(CC)CCNC(=O)c1cc(Cl)c(N)cc1OC
inactive: Potency [1] | Potency [2] | Potency [3] | Potency [4] | Potency [5] | Potency [6] | Potency [7] | activity, negative = cell killing [8, 15] -15.5% | activity, negative = cell killing [8, 16] -19.3% | activity, negative = cell killing [8, 17] 6.62% | Potency [9]

CCCCCCCCCCCCOS(=O)(=O)O
inactive: Potency [1] | Potency [2] | Potency [3] | Potency [4] | Potency [5] | Potency [6] | Potency [7] | activity, negative = cell killing [8, 15] -29.7% | activity, negative = cell killing [8, 16] 0.019% | activity, negative = cell killing [8, 17] -0.178% | Potency [9] | max response [10] 1.76% [middle of 4 runs] | outcome [11]

Nc1nc2c(ncn2CCC(CO)CO)c(=O)[nH]1
inactive: Potency [1] | Potency [2] | Potency [3] | Potency [4] | Potency [5] | Potency [6] | Potency [7] | activity, negative = cell killing [8, 15] -8.7% | activity, negative = cell killing [8, 16] 3.63% | activity, negative = cell killing [8, 17] -21.6% | Potency [9]

CC12CCC(CC1)C(C)(C)O2
inactive: Potency [1] | Potency [2] | Potency [3] | Potency [4] | Potency [5] | Potency [6] | Potency [7] | activity, negative = cell killing [8, 15] -7.94% | activity, negative = cell killing [8, 16] 5.35% | activity, negative = cell killing [8, 17] -12.5% | Potency [9] | max response [10] 2.12% | outcome [11]

C[C@@H]1CC[C@@]2(OC1)O[C@H]1C[C@H]3[C@@H]4CC[C@H]5C[C@@H](O)CC[C@]5(C)[C@H]4CC(=O)[C@]3(C)[C@H]1[C@@H]2C
inactive: activity change, negative = cytotoxicity [1] 7.28% [at 6.55 µM] | activity change, negative = cytotoxicity [2] -0.879% [at 6.55 µM] | activity change, negative = cytotoxicity [3] 12.9% [at 6.55 µM] | activity change, negative = cytotoxicity [4] 9.38% [at 6.55 µM] | activity change, negative = cytotoxicity [5] 8.75% [at 6.55 µM] | activity change, negative = cytotoxicity [6] 5.68% [at 6.55 µM] | activity change, negative = cytotoxicity [7] 10.1% [at 6.55 µM] | activity, negative = cell killing [8, 12] -26.8% | activity, negative = cell killing [8, 13] -15.7% | activity, negative = cell killing [8, 14] -22.8% | Potency [9]

COc1ccc2c(c1)C(=O)N(CCc1ccc(S(=O)(=O)NC(=O)NC3CCCCC3)cc1)C(=O)C2(C)C
inactive: Potency [1] | Potency [2] | Potency [3] | Potency [4] | Potency [5] | Potency [6] | Potency [7] | activity, negative = cell killing [8, 12] -4.28% | activity, negative = cell killing [8, 13] -10.5% | activity, negative = cell killing [8, 14] -7.62% | Potency [9]

CCCCOC(=O)c1ccc(O)cc1
inactive: Potency [1] | Potency [2] | Potency [3] | Potency [4] | Potency [5] | Potency [6] | Potency [7] | activity, negative = cell killing [8, 15] -17.3% | activity, negative = cell killing [8, 16] -11.1% | activity, negative = cell killing [8, 17] 26.3% | Potency [9] | max response [10] -8.55% and 2.81%

CCOC(=O)[C@H](CCc1ccccc1)N[C@@H](C)C(=O)N1C(=O)N(C)C[C@H]1C(=O)O
inactive: Potency [1] | Potency [2] | Potency [3] | Potency [4] | Potency [5] | Potency [6] | Potency [7] | activity, negative = cell killing [8, 15] -4.44% | activity, negative = cell killing [8, 16] -4.75% | activity, negative = cell killing [8, 18] -37.7% | Potency [9]

NCCNCCNCCN
inactive: Potency [1] | Potency [2] | Potency [3] | Potency [4] | Potency [5] | Potency [6] | Potency [7] | activity, negative = cell killing [8, 15] -6% | activity, negative = cell killing [8, 16] -28.2% | activity, negative = cell killing [8, 17] -8.15% | Potency [9] | max response [10] 9.63% | outcome [11]

OCC(O)CN1CCN(c2ccccc2)CC1 (stereo not drawn)
inactive: Potency [1] | Potency [2] | Potency [3] | Potency [4] | Potency [5] | Potency [6] | Potency [7] | activity, negative = cell killing [8, 15] -18.5% | activity, negative = cell killing [8, 16] -7.12% | activity, negative = cell killing [8, 17] -25.1% | Potency [9]

CC1(C)[C@@H]2CC[C@@]1(C)C(=O)C2
inactive: Potency [1] | Potency [2] | Potency [3] | Potency [4] | Potency [5] | Potency [6] | Potency [7] | activity, negative = cell killing [8, 15] -26.7% | activity, negative = cell killing [8, 16] -2.76% | activity, negative = cell killing [8, 17] -20.2% | Potency [9] | max response [10] 4.84% | outcome [11]

COc1ccc2[nH]c(S(=O)Cc3ncc(C)c(OC)c3C)nc2n1 (stereo not drawn)
inactive: Potency [1] | Potency [2] | Potency [3] | Potency [4] | Potency [5] | Potency [6] | Potency [7] | activity, negative = cell killing [8, 15] -28.9% | activity, negative = cell killing [8, 16] -21.6% | Potency [9]
active: Potency ([8]; tumour line A) 11.2 µM

C[C@H]1O[C@@H](n2cc(F)c(=O)[nH]c2=O)[C@H](O)[C@@H]1O
inactive: Potency [1] | Potency [2] | Potency [3] | Potency [4] | Potency [5] | Potency [7] | activity, negative = cell killing [8, 15] -19.9% | activity, negative = cell killing [8, 16] -17.4% | activity, negative = cell killing [8, 18] -26.5% | activity, negative = cell killing [8, 17] 3.86% | Potency [9]

CCOc1nc2cccc(C(=O)O)c2n1Cc1ccc(-c2ccccc2-c2nn[nH]n2)cc1
active: Potency [9] 20 µM
inactive: Potency [1] | Potency [2] | Potency [3] | Potency [4] | Potency [5] | Potency [6] | Potency [7] | activity, negative = cell killing [8, 15] 5.1%
